Source: PubChem
SMN2 splice enh: increases expression of the SMN2 splice variant. 210,000 tested, 2.8% active. Potency, µM (highest dose often 46.1 µM), without a hit: at the highest dose activity change, positive = activation, most hits filed as activators. HEK293 SMN2-luciferase splicing reporter, luminescence, 30-36 h; further: % of control where 0% means no effect; nearly all actives have a fitted effect of over 55% in size
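HEK293 cells carry an SMN2 minigene-luciferase reporter in which exon 7 inclusion puts luciferase in frame. Cells were seeded at 2000 cells/well, attached for 10-12 hours, then exposed to compounds for 30-36 hours at 37C before ONE-Glo luminescence.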
ELG1 genotox: inducers of genotoxicity in HEK293T ELG1-luciferase cells; 330,000 tested, 1.3% active; Potency, µM (series often up to 46 µM), for the others: at the highest dose activity change, positive = activation, usual class: activators; HEK293T ELG1-luciferase reporter, luminescence, 16 h; further: % of control where 0% means no effect; nearly all actives have a fitted effect of over 60% in size
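Reporter readout depends on ELG1 protein level, which increases with genetic stress. After 16 hr compound exposure at 37 °C, luciferase activity was quantified using ONE-Glo.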
Rab9 promoter act: activators of Rab9 promoter. AID 485297. 320,000 tested, 2.8% active. Potency, µM (series often up to 9.22 µM), for the others: at the highest dose activation, negative = inhibition, most hits filed as activators. Huh7 Rab9 promoter-luciferase reporter, luminescence, 24 h; further: % of control where 0% means no effect; nearly all actives have a fitted effect of over 60% in size
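Luminescence read-out: Huh7 cells stably expressing Rab9-luciferase, treated 24 h with compound at 37 °C, then lysed with luciferase reagent for 10 min at ambient before reading.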
NPC1 promoter act: activators of NPC1 promoter | Huh7 NPC1 promoter luciferase reporter, 24 h | Potency, µM (series often up to 9.22 µM), inactives show top-dose activation, usual class: activators | 320,000 tested, 2.4% active; further: % of control where 0% means no effect; nearly all actives have a fitted effect of over 60% in size
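Huh7 reporter cells (NPC1 promoter driving luciferase) are dosed with compound for 24 h at 37 °C, 5% CO2; luciferase detection reagent is then added and luminescence measured after 10 min at ambient temperature.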
Luc counter: Kinase-Glo luciferase inhibition (counter-screen). Potency, µM (series often up to 38.3 µM), for the others: at the highest dose activity change, negative = inhibition, usual class: inhibitors. Kinase-Glo luciferase, ATP luminescence, 8 min. 200,000 tested, 0.28% active. Q27757. AID 1379; further: on the % scale 0 is the no-effect control and ±100 the full control effect; nearly all actives have a fitted effect of over 60% in size
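Substrate mix (final 50 mM imidazole pH 7.2, 50 mM KCl, 7 mM MgCl2, 10 uM ATP, 0.01% Tween 20, 0.05% BSA) plus pin-tool compound, then Kinase-Glo detection mix; 8 min ambient, luminescence read.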
FLuc modulator: firefly luciferase modulation, counter-screen for miR-21 project; 360,000 tested, 6.9% active; P08659; purified FLuc, Km substrates, luminescence inhibition; Potency, µM (highest dose often 57.5 µM), without a hit: at the highest dose activity change, negative = inhibition, usual class: inhibitors;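 further: plate controls were vehicle for no effect and reference inhibitor for full effect; nearly all actives have a fitted effect of over 55% in size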
Target sequence (P08659 whole entry, looked up): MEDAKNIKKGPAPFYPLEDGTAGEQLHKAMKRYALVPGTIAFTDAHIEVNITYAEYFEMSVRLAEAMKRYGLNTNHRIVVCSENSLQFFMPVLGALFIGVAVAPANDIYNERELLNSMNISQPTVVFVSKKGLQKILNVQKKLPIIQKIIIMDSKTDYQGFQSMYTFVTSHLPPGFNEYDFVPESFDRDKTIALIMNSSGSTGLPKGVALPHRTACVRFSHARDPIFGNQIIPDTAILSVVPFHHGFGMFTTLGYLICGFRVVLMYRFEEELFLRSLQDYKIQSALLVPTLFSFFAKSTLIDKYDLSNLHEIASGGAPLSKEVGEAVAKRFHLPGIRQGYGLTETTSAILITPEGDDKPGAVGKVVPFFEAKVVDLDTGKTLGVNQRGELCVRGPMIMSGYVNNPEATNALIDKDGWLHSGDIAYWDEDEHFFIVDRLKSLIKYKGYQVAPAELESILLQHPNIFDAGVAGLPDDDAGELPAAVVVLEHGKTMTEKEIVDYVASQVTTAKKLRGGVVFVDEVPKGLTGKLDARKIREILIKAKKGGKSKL
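Biochemical qHTS of compounds, final roughly 60 µM downward over six points, against 10 nM purified firefly luciferase using Km concentrations of substrates (10 uM D-luciferin, 10 uM ATP) in Tris acetate pH 7.5 buffer; luminescence output.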
Numbers without * were called inactive; [ ] = another dose, or the depositor's remark. A selection: hits, their analogues and other compounds. The true share with any hit is near 7.5%. The call rests on the fitted dose curve; in most records, active means well fitted curve in the direction sought with a large enough effect; inconclusive means small, poorly fitted or top-dose-only effect, or another doubt; inactive means no such curve, though single readings can be large; an effect the other way counts as inactive or inconclusive. Potency means the concentration at half of the fitted maximal effect.

For COc1ccc([C@H]2[C@H](C(=O)C(C)(C)C)N3N=Cc4ccccc4C3C23C(=O)OC(C)(C)OC3=O)cc1 (stereo partly specified) the results were SMN2 splice enh 14µM*, ELG1 genotox -1%, Rab9 promoter act 1%, NPC1 promoter act -1%, Luc counter -1% and FLuc modulator -9%.
For Nc1nc(CSc2ccccc2)nc(N2CCCCC2)n1 the results were SMN2 splice enh 20µM*, ELG1 genotox inconclusive, Rab9 promoter act inconclusive, NPC1 promoter act inconclusive, Luc counter -1% and FLuc modulator inconclusive.
Cc1ccc(-c2csc(NC(=O)CSC3=NCCS3)n2)cc1 was read as SMN2 splice enh 19%, ELG1 genotox inconclusive, Rab9 promoter act 18%, NPC1 promoter act 12%, Luc counter -3% and FLuc modulator 13µM*.
For O=C(CC1N=C2c3ccccc3N=C(SCc3ccccc3Cl)N2C1=O)NC1CCCCC1 (stereo unspecified) the results were FLuc modulator -3%.
CCN(CC)C(=O)Cn1cc(C(=O)C(=O)NCCCN2CCOCC2)c2ccccc21 was read as ELG1 genotox 3%, Rab9 promoter act 9%, NPC1 promoter act 2% and FLuc modulator 1%.
CCc1ccc(N=C2N=C(N)c3ccccc32)cc1 was read as SMN2 splice enh inconclusive, ELG1 genotox inconclusive, Rab9 promoter act 29%, NPC1 promoter act -3%, Luc counter 11% and FLuc modulator 2.7µM*.
Screening COc1ccc(/C=C2\CC/C(=C\c3ccc(OC)cc3OC)C2=O)c(OC)c1 returned SMN2 splice enh -27%, ELG1 genotox inconclusive, Rab9 promoter act 21%, NPC1 promoter act 14%, Luc counter 12% and FLuc modulator inconclusive.
For CC1=Nc2ccccc2/C1=C/c1c(N)n2c(S(=O)(=O)CC(C)C)nsc2nc1=O the results were SMN2 splice enh -20%, ELG1 genotox 2%, Rab9 promoter act -5%, NPC1 promoter act 2%, Luc counter 4% and FLuc modulator 17µM*.
`CCOc1ccc(C(=O)c2cn(Cc3ccc(OC)cc3)c3cc(OC)c(OC)cc3c2=O)cc1` gave SMN2 splice enh 26% and FLuc modulator 5%.
Screening CSc1ncccc1C(=O)OCc1ccccc1F returned SMN2 splice enh 28%, ELG1 genotox 16%, Rab9 promoter act 28%, NPC1 promoter act inconclusive, Luc counter -10% and FLuc modulator 15µM*.
COc1cccc(CNC(=O)C(=O)Nc2ccc3nc4n(c(=O)c3c2)CCCCC4)c1 was read as SMN2 splice enh 28% and FLuc modulator 5%.
`CC(=O)Nc1ccc(S(=O)(=O)N2CCC(n3c(C)nc4cccnc43)CC2)cc1` gave FLuc modulator -7%.
Screening CN1CCC(NC(=O)c2cnn3c2NC(=C2CC2)C=C3C(F)F)CC1 returned FLuc modulator 3%.
`Cc1ccc(N(CC(=O)NCc2ccc(Cl)cc2)S(C)(=O)=O)cc1` gave ELG1 genotox 3%, Rab9 promoter act 1%, NPC1 promoter act 0% and FLuc modulator -3%.
`O=C(O)CCN1C(=O)CC(N2C(=O)/C(=C/c3ccc(Cl)cc3)SC2=S)C1=O` (stereo unspecified) gave SMN2 splice enh 1%, ELG1 genotox -6%, Rab9 promoter act 0%, NPC1 promoter act -5%, Luc counter -4% and FLuc modulator 19µM*.
For O=C(N/N=C\c1ccc(F)cc1)c1csnn1 the results were SMN2 splice enh 6%, ELG1 genotox inconclusive, Rab9 promoter act 22%, NPC1 promoter act 24%, Luc counter -17% and FLuc modulator 24µM*.
`CC/C(=N\NC(=O)c1c[nH]c2ccccc12)c1cccs1` gave SMN2 splice enh 18µM*, ELG1 genotox inconclusive, Rab9 promoter act 2.8µM*, NPC1 promoter act 2.8µM*, Luc counter -5% and FLuc modulator 5.4µM*.
For O=C(Nc1cccnc1)c1ccc2ccccc2c1O the results were ELG1 genotox inconclusive, Rab9 promoter act 2µM*, NPC1 promoter act 2.5µM* and FLuc modulator 2.1µM*.
`CCOC(=O)c1sc(N/N=C/c2cc(Br)c(O)c(OC)c2)nc1C` gave ELG1 genotox 0%, Rab9 promoter act 2%, NPC1 promoter act 10% and FLuc modulator inconclusive.
For Cc1cccc(NC(=O)c2ccc(-c3nc(CSc4ccccc4)c(C)o3)cc2)c1C the results were FLuc modulator -11%.
Screening O=C(NC(=S)NCCO)c1sc2ccccc2c1Cl returned SMN2 splice enh 13µM*, ELG1 genotox inconclusive, Rab9 promoter act 2.8µM*, NPC1 promoter act inconclusive, Luc counter -2% and FLuc modulator 6µM*.
Screening Cc1cc(C)n(-c2cccc(CN(C)Cc3nc(-c4cnccn4)no3)c2)n1 returned ELG1 genotox -4%, Rab9 promoter act -2%, NPC1 promoter act -4%, Luc counter 1% and FLuc modulator -4%.
For Cc1nc2ccccn2c1C(=O)N/N=C/c1ccc2c(c1)OCO2 the results were SMN2 splice enh inconclusive, ELG1 genotox inconclusive, Rab9 promoter act 21%, NPC1 promoter act 15%, Luc counter -6% and FLuc modulator 12µM*.
`CCn1c(=O)c2c(n3c(=S)[nH]nc13)-c1ccccc1CC21CCCCC1` gave SMN2 splice enh -18%, ELG1 genotox 5%, Rab9 promoter act 2%, NPC1 promoter act -5%, Luc counter 2% and FLuc modulator 15µM*.
`COCCNC(=O)c1cc2oc3ccccc3c2n1C` gave ELG1 genotox inconclusive, Rab9 promoter act 3.2µM*, NPC1 promoter act 26%, Luc counter -1% and FLuc modulator 9.5µM*.
`O=C(COC(=O)c1cc([N+](=O)[O-])ccc1N1CCOCC1)Nc1cccc(F)c1` gave ELG1 genotox -6%, Rab9 promoter act -11%, NPC1 promoter act -4% and FLuc modulator 3%.
Screening COc1ccc(-c2noc(CSc3nnc(Cc4ccccc4)n3-c3ccc(F)cc3)n2)cc1 returned SMN2 splice enh -20% and FLuc modulator -4%.
`O=C(Nc1nc2ccc(F)cc2s1)Oc1ccccc1` gave ELG1 genotox 7%, Rab9 promoter act -1%, NPC1 promoter act 2% and FLuc modulator -14%.
`COc1ccccc1C(=O)Nc1ccc(-c2nc3ccccc3s2)c(C)c1` gave FLuc modulator 3.8µM*.
